Laboratory results from the supplement of paper PMC6555819.

Tests used:
Assay in all cases: PBM binding z-score (relative to random genomic background probes); higher = stronger binding; sequences stand for … in GC…GCGATTGACAGCGTAGAATGAAGG
[1] = test system: RARb homodimer (NR concentration 270 nM)
How it was run: (§1)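 Binding z-scores were set against random background probes. The data came from custom Agilent 4×180K protein-binding microarrays carrying double-stranded probes with 34-nt variable regions, incubated 1 h with ligand-free nuclear receptor dimers. Partner-specific antibodies detected binding, and scanned fluorescence was regression-normalized.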

[2] = test system: RARg:RXRa (NR concentration 270 nM, RXRa partner concentration 90 nM)
How it was run: as §1

[3] = test system: RARg homodimer (NR concentration 270 nM)
How it was run: as §1

[4] = test system: RXRa DBDmut IVT, anti-RXR (DBD mutation: RXRa K156A/R161A, NR concentration 90 nM)
How it was run: as §1

[5] = test system: RXRa homodimer (NR concentration 180 nM)
How it was run: as §1

[6] = test system: THRa:RXRa (NR concentration 90 nM, RXRa partner concentration 90 nM)
How it was run: as §1

[7] = test system: THRa homodimer (NR concentration 90 nM)
How it was run: as §1

[8] = test system: VDR:RXRa (NR concentration 270 nM, RXRa partner concentration 90 nM)
How it was run: as §1

[9] = test system: VDR homodimer (NR concentration 270 nM)
How it was run: as §1

## GCTGCTAGGTCAACTGATGGTTAGCTAAAGCTCG
[1]
  PBM binding z-score: 3.25
[2]
  PBM binding z-score: 4.51
[3]
  PBM binding z-score: 5.52
[4]
  PBM binding z-score: 1.85
[5]
  PBM binding z-score: 2.81
[6]
  PBM binding z-score: 2.94
[7]
  PBM binding z-score: 0.862
[8]
  PBM binding z-score: 1.39
[9]
  PBM binding z-score: -0.316

## GATACAGGATCAAGGCCAGAGTACGCGTATTGAT
[1]
  PBM binding z-score: 0.0211
[2]
  PBM binding z-score: 0.189
[3]
  PBM binding z-score: 0.325
[4]
  PBM binding z-score: -0.499
[5]
  PBM binding z-score: 0.195
[6]
  PBM binding z-score: -0.265
[7]
  PBM binding z-score: -0.214
[8]
  PBM binding z-score: -0.308
[9]
  PBM binding z-score: 0.147

## TCATATAGGTAAAGAGGTGAAAGTCCGTAAGTTA
[1]
  PBM binding z-score: 1.56
[2]
  PBM binding z-score: 1.37
[3]
  PBM binding z-score: 0.762
[4]
  PBM binding z-score: 1.73
[5]
  PBM binding z-score: 2.04
[6]
  PBM binding z-score: 1.8
[7]
  PBM binding z-score: 0.621
[8]
  PBM binding z-score: 1.45
[9]
  PBM binding z-score: 0.613

## CGAACTAGGTCAGAACAGGACAGTGACGGATGAT
[1]
  PBM binding z-score: 2
[2]
  PBM binding z-score: 2.38
[3]
  PBM binding z-score: 3.42
[4]
  PBM binding z-score: 0.578
[5]
  PBM binding z-score: 1.31
[6]
  PBM binding z-score: 3.31
[7]
  PBM binding z-score: 0.199
[8]
  PBM binding z-score: 0.542
[9]
  PBM binding z-score: 0.168

## GCTACTTGGTCAGTAAAAGGTCACACACCGGTCG
[1]
  PBM binding z-score: 5.14
[2]
  PBM binding z-score: 5.37
[3]
  PBM binding z-score: 5.09
[4]
  PBM binding z-score: 0.64
[5]
  PBM binding z-score: 5.41
[6]
  PBM binding z-score: 3.55
[7]
  PBM binding z-score: 2.08
[9]
  PBM binding z-score: 2.09

## TGTAAAAGTTCAAAGGTAACGTAAGTATCCACAC
[1]
  PBM binding z-score: 3.5
[2]
  PBM binding z-score: 5.35
[3]
  PBM binding z-score: 5.12
[4]
  PBM binding z-score: 4.06
[5]
  PBM binding z-score: 6.28
[6]
  PBM binding z-score: 3.53
[7]
  PBM binding z-score: 0.192
[8]
  PBM binding z-score: 4.65
[9]
  PBM binding z-score: 2.83

## TTACCAAGGTAAGCTGAGGTCGTTGATCCAACTC
[1]
  PBM binding z-score: 0.571
[2]
  PBM binding z-score: 0.164
[3]
  PBM binding z-score: -0.00347
[4]
  PBM binding z-score: 0.278
[5]
  PBM binding z-score: 0.962
[6]
  PBM binding z-score: 4.33
[7]
  PBM binding z-score: 1.61
[8]
  PBM binding z-score: 2.84
[9]
  PBM binding z-score: 1.65

## AGACTGAGGTTATTAAGATCAGGGAATTGCGGTC
[1]
  PBM binding z-score: 0.996
[2]
  PBM binding z-score: 1.13
[3]
  PBM binding z-score: 0.72
[4]
  PBM binding z-score: 1.53
[5]
  PBM binding z-score: 1.54
[6]
  PBM binding z-score: 1.91
[7]
  PBM binding z-score: 0.441
[8]
  PBM binding z-score: 2.39
[9]
  PBM binding z-score: 0.749

## AGAAGGAGGGCACGCTGAGTTGATAGCAGAGTAG
[1]
  PBM binding z-score: 1.4
[2]
  PBM binding z-score: 1.94
[3]
  PBM binding z-score: 2.17
[4]
  PBM binding z-score: 0.783
[5]
  PBM binding z-score: 1.2
[6]
  PBM binding z-score: 1.13
[7]
  PBM binding z-score: -0.112
[8]
  PBM binding z-score: 1.41
[9]
  PBM binding z-score: 1.04

## CTCGAAAGGTCGGTTGAGGGGAGTATACGGATAA
[1]
  PBM binding z-score: 1.86
[2]
  PBM binding z-score: 2.44
[3]
  PBM binding z-score: 2.58
[4]
  PBM binding z-score: 0.704
[5]
  PBM binding z-score: 2.14
[6]
  PBM binding z-score: 4
[7]
  PBM binding z-score: -0.23
[8]
  PBM binding z-score: 1.24
[9]
  PBM binding z-score: 0.528

## TATACAGAGTCAAAGGCCAGAGTACGAATGTCGA
[1]
  PBM binding z-score: 0.843
[2]
  PBM binding z-score: 0.902
[3]
  PBM binding z-score: 1.01
[4]
  PBM binding z-score: -0.862
[5]
  PBM binding z-score: 1.03
[6]
  PBM binding z-score: -0.0396
[7]
  PBM binding z-score: -0.776
[8]
  PBM binding z-score: 0.241
[9]
  PBM binding z-score: 0.0199

## CTCGAAATGTCGTGCTCAGGTGAGTATACCAAAC
[1]
  PBM binding z-score: 0.0938
[2]
  PBM binding z-score: 0.145
[3]
  PBM binding z-score: 0.0439
[4]
  PBM binding z-score: 0.155
[5]
  PBM binding z-score: -0.16
[6]
  PBM binding z-score: 1.53
[7]
  PBM binding z-score: 0.939
[8]
  PBM binding z-score: 0.0153
[9]
  PBM binding z-score: 0.16

## CCGACTGGGGCAAAAGGTTACCATAAGCCAGCCC
[1]
  PBM binding z-score: 3.28
[2]
  PBM binding z-score: 3.72
[3]
  PBM binding z-score: 2.32
[4]
  PBM binding z-score: 0.0121
[5]
  PBM binding z-score: 2.71
[6]
  PBM binding z-score: 1.44
[7]
  PBM binding z-score: -0.187
[8]
  PBM binding z-score: 1.08
[9]
  PBM binding z-score: -0.455

## ACTCGGAGGACAAAGCTCAGAGCTACGCCAGTGA
[1]
  PBM binding z-score: -0.345
[2]
  PBM binding z-score: 0.103
[3]
  PBM binding z-score: 0.826
[4]
  PBM binding z-score: 0.394
[5]
  PBM binding z-score: -0.292
[6]
  PBM binding z-score: 0.233
[7]
  PBM binding z-score: -0.675
[9]
  PBM binding z-score: -0.243

## CGTCCAAGGTCAGCAGGTTAGTGAAAGCGACGTG
[1]
  PBM binding z-score: 4
[2]
  PBM binding z-score: 5.37
[3]
  PBM binding z-score: 6.05
[4]
  PBM binding z-score: 2.64
[5]
  PBM binding z-score: 4.17
[6]
  PBM binding z-score: 3.57
[7]
  PBM binding z-score: 2.06
[9]
  PBM binding z-score: 1.76

## ATCTCTAGGTAAAGATAGTTCATTGAATGCAAAT
[1]
  PBM binding z-score: 1.46
[2]
  PBM binding z-score: 1.01
[3]
  PBM binding z-score: 0.983
[4]
  PBM binding z-score: 0.467
[5]
  PBM binding z-score: 0.854
[6]
  PBM binding z-score: 1.28
[7]
  PBM binding z-score: 0.302
[9]
  PBM binding z-score: 1.98
